Bioassay records deposited in PubChem BioAssay by The Scripps Research Institute Molecular Screening Center.
TEAD-YAP inh = TEAD-YAP interaction inhibition; 640,000 tested, 1.4% active; inhibition, % at 9.12 µM; AID 1259422; HEK-TIYL cells, TEAD-Gal4/YAP UAS-luciferase luminescence; in the data active means inhibition above about 32%
FBW7 act = activators of human E3 ligase FBW7; AlphaScreen FBW7–phospho-cyclin E peptide binding, activator screen; Q969H0; normalized activity (activation), % at 26.1 µM; 650,000 tested, 0.13% active; in the data active means normalized activity above about 1.9%;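 further: purified mutant Fbw7 with reduced substrate affinity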
MITF inh = inhibitors of human MITF; 650,000 tested, 0.91% active; AID 1259374; inhibition, % at 2.6 µM; O75030; AlphaScreen MITF homodimerization, bead proximity signal; in the data active means inhibition above about 50%
GPR151 ag = activators of human GPR151; Q8TDV0; PathHunter beta-arrestin GPR151 cells, luminescence; activation, % at 11.2 µM; 650,000 tested, 1% active; in the data active means activation above about 4.9%
Target sequence (Q8TDV0 whole entry, looked up): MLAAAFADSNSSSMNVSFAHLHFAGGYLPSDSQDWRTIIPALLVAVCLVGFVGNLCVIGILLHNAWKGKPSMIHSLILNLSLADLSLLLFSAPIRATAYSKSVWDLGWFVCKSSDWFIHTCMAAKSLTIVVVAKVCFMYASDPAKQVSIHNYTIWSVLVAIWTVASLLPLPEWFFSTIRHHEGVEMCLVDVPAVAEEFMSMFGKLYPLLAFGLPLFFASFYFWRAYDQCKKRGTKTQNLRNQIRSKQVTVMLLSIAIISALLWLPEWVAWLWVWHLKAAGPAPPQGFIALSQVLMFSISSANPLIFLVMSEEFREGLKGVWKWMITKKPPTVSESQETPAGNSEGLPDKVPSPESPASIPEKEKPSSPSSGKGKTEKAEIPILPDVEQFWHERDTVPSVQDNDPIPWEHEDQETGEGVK
GPR151 conf act = human GPR151 activation, confirmation screen. shares compounds with GPR151 ag. GPR151 PathHunter beta-arrestin cells, luminescence, 90 min; % of EA-reagent control over plate median. activation, % at 11.2 µM. 6,700 tested, under 10 active. AID 1508609;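 active means mean percent activation across replicates above the confirmation screen cutoff of 4.91%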
GPR119 ag = activates human GPR119 in a GPR151 counter-screen | activation, % at 11.2 µM | GPR119 PathHunter beta-arrestin cells, luminescence, 90 min; 0 = compound-well median, 100 = enzyme-acceptor control | 6,700 tested, 0.3% active | shares compounds with GPR151 ag;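 active means mean percent activation in the counterscreen above 29.09%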;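 further: counterscreen on off-target GPR119 to flag nonselective hits from the GPR151 activator screen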
Large screens that a line does not name were inactive (follow-up assays come after a bar, where shown); ! = not confirmed by another sample. This is a sample that favours compounds with a hit; in the whole collection about 3.5% have one here.

O=C(Nc1ncc(Cc2ccc(Cl)cc2Cl)s1)c1ccc(Cl)cc1	GPR151 ag 5.7 | GPR151 conf act inactive | GPR119 ag inactive
NCCSc1nnc(-c2ccccc2)n1Cc1ccco1	none
O=C(c1ccc(Cl)cc1)N1CCN(c2ccc([N+](=O)[O-])c(NCc3ccco3)c2)CC1	GPR151 ag 6.0 | GPR151 conf act inactive | GPR119 ag inactive
C=CCn1c(C)cc(C(=O)COC(=O)CNC(=O)c2ccc(OCC)c(OCC)c2)c1C	GPR151 ag 9.6 | GPR151 conf act inactive | GPR119 ag inactive
CCOC(=O)CSc1nc2ccccc2c(=O)n1Cc1ccccc1OC	GPR151 ag 5.2 | GPR151 conf act inactive | GPR119 ag inactive
Cc1nonc1OCCNCCNc1ccccc1[N+](=O)[O-]	GPR151 ag 5.6 | GPR151 conf act inactive | GPR119 ag inactive
CC1=C(C(=O)OCC(C)C)C(c2ccc3c(c2)OCO3)NC(=O)N1 (stereo not given)	GPR151 ag 5.9 | GPR151 conf act inactive | GPR119 ag inactive
O=C(c1cccc(F)c1F)N1CCCCCC1	GPR151 ag 4.9 | GPR151 conf act inactive | GPR119 ag inactive
CCN(CC)S(=O)(=O)c1cccc(C(=O)NN)c1	GPR151 ag 5.5 | GPR151 conf act inactive | GPR119 ag inactive
O=C(Cn1cnc2ccccc2c1=O)NCCC(=O)N1CCN(Cc2ccc3c(c2)OCO3)CC1	GPR151 ag 5.4 | GPR151 conf act inactive | GPR119 ag inactive
CCOC(=O)c1c(NC(=O)C(Cl)Cl)sc(C)c1CC	none
c1ccc(CNc2nc(-c3ccc(N4CCOCC4)nc3)nc3c2ncn3-c2ccccc2)cc1	GPR151 ag 5.5 | GPR151 conf act inactive | GPR119 ag inactive
O=C(c1cccc(Cl)c1)N1CCN(C2CCC(c3ccccc3)CC2)CC1 (stereo not given)	none
CCC(Nc1ccccc1)C(=O)N/N=C/c1ccc(O)c(OC)c1 (stereo not given)	none
Cn1cc(S(=O)(=O)NCCC(c2ccccc2)c2ccccc2)c(=O)n(C)c1=O	GPR151 ag 4.9 | GPR151 conf act inactive | GPR119 ag inactive
O=C(Nc1ccc(F)cc1)c1cc(N2CCCCCC2)nc2ccccc12	none
Cc1sc2ncnc(NCC(C)O)c2c1C (stereo not given)	GPR151 ag 4.9 | GPR151 conf act inactive | GPR119 ag inactive
Cc1cc(=O)oc2cc(OC(=O)CCN3C(=O)c4cccc([N+](=O)[O-])c4C3=O)ccc12	none
CC(C)c1ccc(OCC(=O)O/N=C(\N)c2cccc([N+](=O)[O-])c2)cc1	GPR151 ag 16.0 | GPR151 conf act inactive | GPR119 ag inactive
COc1cccc(CN2CCN(Cc3ccccc3O)CC2CCO)c1 (stereo not given)	GPR151 ag 8.1 | GPR151 conf act inactive | GPR119 ag inactive
CC(=O)Nc1c(O)nc(SCc2ccccc2)[nH]c1=O	none
CCCNc1nc(Nc2cc(OC)c(OC)c(OC)c2)nc2c1ncn2-c1ccsc1	none
C=CCn1c2ccccc2n2cc(-c3ccccc3)nc12	none
COc1ccc(-c2cc(C(=O)Nc3ccc(OC)cc3OC)no2)cc1	none
Cc1ccc(/C=C/C(=O)NCc2ccc(S(N)(=O)=O)cc2)o1	GPR151 ag 6.3 | GPR151 conf act inactive | GPR119 ag inactive
CCOC(=O)COn1c(=O)c(-c2ccc(Oc3ccccc3)cc2)[n+]([O-])c2ccccc21	GPR151 ag 5.3 | GPR151 conf act inactive | GPR119 ag inactive
COc1ccc(/C=C2N=C(/C=C/c3ccc(C)cc3)OC\2=O)c(OC)c1	none
CN(C)c1ccc(C(=O)Nc2cc(C(N)=O)c(Cl)cc2Cl)cc1	none
C=CCn1c(=O)c2c(C)c(C)sc2n2c(Nc3ccccc3)nnc12	GPR151 ag 5.9 | GPR151 conf act inactive | GPR119 ag inactive
Cc1nc(NCCO)c2c3c(sc2n1)CCC3	none
CCOC(=O)CSc1nnc(-c2cccc(NC(=O)c3ccccc3Cl)c2)n1C	GPR151 ag 5.3 | GPR151 conf act inactive | GPR119 ag inactive
C/C(=N\Nc1cc(-n2cc(C)cn2)ncn1)c1ccccc1	none
Cc1cccc(CC(=O)Nc2cnn(-c3cccc(C(=O)Nc4ccc(-c5nnn(C)n5)cc4)c3)c2)c1	none
COCC1CCCN(Cc2c(C(=O)N3CCCN(C)CC3)nc3sccn23)C1 (stereo not given)	none
N#Cc1c(C(F)(F)F)cc(-c2cccs2)nc1SCC(=O)O	none
Cc1ccc(NC(=O)c2cc(F)c(F)cc2Cl)cc1S(=O)(=O)N1CCOCC1	GPR151 ag 5.2 | GPR151 conf act inactive | GPR119 ag inactive
Cc1cccc(NC(=O)CN2CCC(c3nc4ccccc4[nH]3)CC2)c1	none
CC(C)OC(=O)c1ccc(S(=O)(=O)Cc2ccccc2F)c([N+](=O)[O-])c1	none
COc1cccc2sc(NC(=O)/C=C/c3ccc(F)cc3)nc12	none
CCOc1ccc(/C=N/n2c(C)nc3ccccc3c2=O)cc1	none
Cc1ccc(NC(=O)CN2C(=O)C3(SCC(=O)N3c3ccc(F)cc3)c3ccccc32)c(C)c1 (stereo not given)	none
Cc1c(Cl)cccc1Nc1ccccc1C(=O)O	GPR151 ag 7.5! | GPR151 conf act inactive | GPR119 ag inactive
Cc1ccccc1Nc1sc(C(=O)c2ccc([N+](=O)[O-])cc2)c(N)c1C(=O)NCc1ccc(Cl)cc1	GPR151 ag 6.4 | GPR151 conf act inactive | GPR119 ag inactive
CCOc1ccc2c(c1)-c1c(ssc1=S)C(C)(C)N2C(=O)c1ccccc1Cl	none
COC(=O)c1c(C)[nH]c(C(=O)COC(=O)CCc2ccc(OC)c(OC)c2)c1C	GPR151 ag 5.7 | GPR151 conf act inactive | GPR119 ag inactive
CCC1(C2CCN(Cc3ccoc3)CC2)NC(=O)N(CCc2ccc(OC)cc2)C1=O (stereo not given)	GPR151 ag 14 | GPR151 conf act inactive | GPR119 ag inactive
CN1CCc2c(sc(NC(=O)c3ccc(S(=O)(=O)N4CCCc5ccccc54)cc3)c2C(N)=O)C1	none
COc1ccc(-c2cccc(C(=O)NCCCN3CCCC3=O)c2)cc1	none
Cc1ccc(C)c(N(CC(=O)NCCC(C)C)C(=O)CCC(=O)Nc2ccccn2)c1	none
COc1cccc(OC)c1C(=O)Nc1ncc([N+](=O)[O-])s1	GPR151 ag 5.7 | GPR151 conf act inactive | GPR119 ag inactive
Cc1ccc(-c2ccc(NC(=O)c3ccccc3)cc2)o1	none
CCCn1ncc(CN2CCC(n3nccc3NC(=O)CCc3ccccc3)CC2)c1C	GPR151 ag 6.6 | GPR151 conf act inactive | GPR119 ag inactive
CCc1nc(SCC(=O)c2ccc(OC)c(C)c2)n[nH]1	none
